This is part of a sample that, as a whole, favours compounds with a hit. Of some 79,000 tested, about 15% had one in any assay. Values without a mark were called inactive. The source made the active and inactive calls. Cut-off read from the data, not from the text of the source: active = growth inhibition above about 70%; inactive = the rest.
How the values were obtained:
[1] = NCI Yeast Anticancer Drug Screen. Data for the rad50 strain (AID 155);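 note: 0% = growth of vehicle-only cultures of the same strain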; settings: S. cerevisiae rad50 strain growth inhibition, stronger effect = higher value
Method in brief: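 Inhibition values express reduced yeast growth in compound-treated cultures relative to vehicle-treated controls.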

[2] = NCI Yeast Anticancer Drug Screen. Data for the mec2-1 strain (AID 157); settings: S. cerevisiae mec2-1 strain, stronger effect = higher value
Method in brief: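 Cells of the genetically defined mec2-1 yeast strain are incubated with test compound. Inhibition of growth is calculated against vehicle-treated controls.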

[3] = NCI Yeast Anticancer Drug Screen. Data for the sgs1 mgt1 strain (AID 161);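 note: 0% = growth of cultures given vehicle only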; settings: S. cerevisiae sgs1 mgt1 strain, stronger effect = higher value
Method in brief: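 Genetically altered yeast, compound exposure, growth inhibition relative to vehicle.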

[4] = NCI Yeast Anticancer Drug Screen. Data for the cln2 rad14 strain (AID 165);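 note: 0% = growth equal to vehicle treated cultures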; settings: S. cerevisiae cln2 rad14 strain, stronger effect = higher value
Method in brief: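 The screen exposed genetically defined yeast (cln2 rad14) to test compounds and scored growth inhibition relative to vehicle-treated controls.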

[5] = NCI Yeast Anticancer Drug Screen. Data for the bub3 strain (AID 167); settings: S. cerevisiae bub3 mutant strain, stronger effect = higher value
Method in brief: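 Steps: expose the mutant yeast strain to compound; grow alongside vehicle-treated cultures; measure growth; express inhibition against the vehicle cultures.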

[6] = NCI Yeast Anticancer Drug Screen. Data for the mlh1 rad18 strain (AID 175); settings: S. cerevisiae mlh1 rad18 strain growth inhibition, stronger effect = higher value
Method in brief: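 Compound-treated yeast growth, normalised to vehicle controls. Strain bears defined DNA repair mutations.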

[7] = at 5.0 µM (retest, dose inferred, filed as 0.5)
[8] = at 50.0 µM (retest, dose inferred, filed as 5.0)

SMILES	growth inhibition [1, 7] [%]	growth inhibition [1, 8]	growth inhibition ([1]; at 50.0 µM)	growth inhibition [2, 7] [%]	growth inhibition [2, 8]	growth inhibition ([2]; at 50.0 µM)	growth inhibition [3, 7] [%]	growth inhibition [3, 8]	growth inhibition ([3]; at 50.0 µM)	growth inhibition [4, 7] [%]	growth inhibition [4, 8]	growth inhibition ([4]; at 50.0 µM)	growth inhibition [5, 7] [%]	growth inhibition [5, 8]	growth inhibition ([5]; at 50.0 µM)	growth inhibition [6, 7] [%]	growth inhibition [6, 8]	growth inhibition ([6]; at 50.0 µM)
Nc1nc(-c2ccccc2)c(N=Nc2c(Cl)cccc2Cl)s1	-2	94% (active)	96.5% (active)	21	95% (active)	90.3% (active)	9	94% (active)	55.4%	17	95% (active)	87.7% (active)	13	94% (active)	91% (active)	17	94% (active)	96.8% (active)
COc1cccc(C=Nc2ccc(I)cc2)c1O.COc1cccc(C=Nc2ccc(I)cc2)c1O.[Co]	15	56%	29.4%	11	25%	11.7%	12	31%	30.2%	10	19%	21%	10	9%	52.1%	13	37%	19.2%
Oc1ccc2cc(Br)ccc2c1O	-28	97% (active)	97.2% (active)	-11	97% (active)	98.3% (active)	10	98% (active)	97.5% (active)	-24	97% (active)	97% (active)	-5	98% (active)	98% (active)	-7	97% (active)	98.2% (active)
O=[N+]([O-])C1=Cc2ccccc2S(=O)(=O)CC1	6	93% (active)	92.9% (active)	14	93% (active)	92.2% (active)	14	95% (active)	92.7% (active)	-8	83% (active)	63.5%	-24	85% (active)	90.5% (active)	21	97% (active)	97.9% (active)
O=C(O)c1ccc2ccccc2c1C(=O)c1cccc2ccccc12	12	12%	86.8% (active)	1	8%	83.5% (active)	0	21%	90.4% (active)	7	9%	92.1% (active)	0	3%	83.2% (active)	-5	15%	92.2% (active)
CCOc1nc(N)nc(C)c1N=Nc1ccc(Br)cc1	9	90% (active)	70.2% (active)	0	32%	2.6%	4	72% (active)	22.2%	4	30%	-9.65%	4	88% (active)	75.9% (active)	17	98% (active)	35.1%
COc1ccc(COCCOCc2nc(C#N)c(N)o2)cc1	16	8%	43.3%	13	9%	12.1%	16	5%	-25.1%	16	11%	-16.8%	22	12%	-31.7%	10	4%	-1.6%
O=C(CC1Sc2ccccc2NC1=O)Nc1ccc([N+](=O)[O-])cc1[N+](=O)[O-] (stereo not given)	30	81% (active)	88% (active)	25	89% (active)	93.3% (active)	51	98% (active)	81.8% (active)	34	62%	28.9%	36	97% (active)	92% (active)	51	96% (active)	86.9% (active)
COC(=O)[C@@H](O)[C@]1(C(=O)OC)C2O[C@@H](OC)[C@@H]1CCCCCC[C@H]2O	21	11%	-2.05%	10	11%	0.45%	10	17%	-6.85%	17	29%	2.1%	18	13%	8.85%	19	12%	-1.95%
CCN(CC)c1cccc(OC(=O)Nc2cccc(C(F)(F)F)c2)c1	50	73% (active)	84% (active)	37	73% (active)	81.2% (active)	42	80% (active)	83.8% (active)	28	64%	82.9% (active)	42	79% (active)	87.6% (active)	44	88% (active)	83.4% (active)

Reference: PubChem BioAssay (NCI)
